The source of these data is PubChem BioAssay AID588674 (Broad Institute, 2011).

About 1,800 (0.5%) of roughly 360,000 compounds were called active. The sample holds actives, similar compounds and a random draw of the others, so the mix is not that of the screen. A number with no mark means an inactive call.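 The calls were made as follows: active = mean inhibition of at least 75% with every replicate also reaching 75%; inconclusive = mean inhibition at least 75% but some replicate below; inactive = mean inhibition below 75%.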

What is called inhibition is the drop in the measured response relative to a control, in per cent.

A short description of this experiment: Shn3 3'UTR reporter decrease in osteoblasts – cell-based, Clone20 osteoblasts, firefly luciferase, set 2, Schnurri-3 inhibitor project, primary screen (AID 588674).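 Also: 0% = median of neutral control wells and 100% = pilot-screen positive control compound.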 Particulars: Clone20 osteoblast Shn3 3'UTR firefly luciferase, 24 h; at 12.5 µM; hits give high values.
On to `NC(=O)CSc1nnc(NC(=O)c2ccc(Br)o2)s1`, for which the inhibition was -19.4%. Next, `CCn1nc(C(=O)Nc2ccc(N3CCOCC3)cc2)c2ccccc2c1=O`: 5.09%. Take `Cn1c(SCC(=O)N2CCOCC2)nnc1-c1ccc2ncccc2c1`: the inhibition is -2.77%. Next, `CCOC(=O)/C(=C\c1ccc([N+](=O)[O-])cc1)C(=O)c1cc(C(C)=O)c(Nc2ccccc2)s1`: 97.8% (active); `NC(=O)C1CCN(Cc2nc3c(Br)cc(Br)cc3c(=O)[nH]2)CC1`: 9.29%. `CCc1ccc(N2CC(O)=C(c3nc4ccccc4c(=O)[nH]3)C2=N)cc1`: the inhibition is -17%. For the molecule `CN(C)C(=O)c1ccc2c(c1)C1C3CCC(C3)C1C(c1ccccc1)N2` (stereo unspecified), the inhibition is -19.2%. Next, `COc1ccc(CNc2ncnc3ccccc23)cc1`: 86.1% (active). In the case of `Cn1c(=O)c2c(nc(OCc3cccnc3)n2Cc2ccccc2)n(C)c1=O`, the inhibition is 30%. `COC(=O)c1sccc1-n1cccc1C(=O)C(=O)N1CCCCC1`: the inhibition is 2.95%. `O=C(c1ccccc1)N1CCN(c2ccc([N+](=O)[O-])c(NCc3ccco3)c2)CC1`: the inhibition was 27.6%. Next, `COc1ccccc1NC(=S)N1CCN(C(c2ccccc2)c2ccccc2)CC1`: 13.3%.

Turning to `CC(=O)N1CCOc2ccc(S(=O)(=O)N3CCN(c4cccc(C(F)(F)F)c4)CC3)cc21`, the inhibition is 40.6%. Turning to `Cc1onc(-c2ccccc2Cl)c1C(=O)N(Cc1ccc(N(C)C)cc1)C(C)C`, the inhibition was 15%. Regarding `COc1cc(C(=O)OCCCN2CCOCC2)cc(OC)c1OC`, the inhibition is 8.18%. Next, `COc1cc(C(O)c2nc(-c3cccc(C(=O)O)c3)cs2)ccc1F` (stereo unspecified): -16.5%. With `Cc1cccc2sc(N(CCCN(C)C)C(=O)CCS(=O)(=O)c3ccccc3)nc12`, the inhibition was 70.2%. Next, `C/C(N)=C(/C#N)C(=O)COC(=O)C1CCN(C(=O)c2ccc(Cl)cc2)CC1`: 3.42%. Turning to `Cc1ccc(NC(=S)N2CCCC(c3ccccc3)=N2)cc1`, the inhibition is 20.9%. Next, `CC1CC(NC(=S)N(C)C)CC(C)(C)C1` (stereo unspecified): -11.6%; `COc1ccc(-c2cc(C(F)(F)F)n3nc(C(=O)N4CCOCC4)c(Cl)c3n2)cc1`: 6.42%. Next, `N#Cc1c(NC(=O)c2ccc(N3CCOCC3)c([N+](=O)[O-])c2)sc2c1CCCC2`: 12%; `O=C(CCS(=O)(=O)c1ccccc1)Nc1nc2c(s1)CCCC2`: 84.1% (active); `Cc1cc(C)cc(OCC(=O)Nc2ccc(S(=O)(=O)Nc3ccccn3)cc2)c1`: 6.49%. Next, `COc1c(C=O)c(CCN(C)C(=O)c2ccc(F)cc2)cc2c1OCO2`: -0.0815%. Turning to `CN(CC(=O)NCc1ccncc1)S(=O)(=O)c1ccc(Br)cc1`, the inhibition was 7.05%. Next, `CC(/C=C/C1(O)C(C)CC(=O)CC1(C)C)OC1OC(CO)C(O)C(O)C1O` (stereo unspecified): -14.8%.

Consider `COC(=O)Cc1ccc(OC(=O)C2CCN(S(=O)(=O)c3ccc(OC)c(OC)c3)CC2)cc1`, for which the inhibition is -15.3%. Next, `CC(=O)c1ccccc1NC(=O)CC1(CC(=O)O)CCCCC1`: -24.1%; `Cc1ccc(C)c(Cn2nnc3c(=O)[nH]c(C(=O)Nc4ccc(F)cc4)nc32)c1`: 6.9%; `COc1cc2c(cc1OC)C(=O)NCC(C)(C)O2`: 9.62%. Next, `O=C(N/N=C/c1ccccc1O)C1CCCC1`: 26.7%; `Cc1ccc(NC(=O)CN2CCCCC2)c2c1CC(C)(C)O2`: -24.2%; `COc1ccccc1NC(=O)COC(=O)Cc1ccc(S(=O)(=O)N2CCCCC2)s1`: -14.6%. Next, `O=C(CSc1c2c(nc3ccc(Cl)cc13)CCCC2)NCc1ccco1`: 89.8% (active); `Cc1cc(=O)c2ccc(NC(=O)c3ccccc3)cc2[nH]1`: -6.37%.

With `COc1ccc(Cc2nnc(SC)[nH]c2=O)cc1`, the inhibition is -14%. Next, `Cn1c(SCC(=O)N2CCCc3ccccc32)nc2ccccc2c1=O`: 86.2% (active); `CN1C2CCC1CC(NC(=O)c1ccc([N+](=O)[O-])cc1)C2` (stereo unspecified): -1.34%; `O=S(=O)(Nc1ccc(Oc2ncccn2)c(Cl)c1)c1ccc(F)cc1`: -28.6%. Next, `Cc1cc2cc3n(c2nn1)N=C(Cl)CC3`: 15.8%. For the molecule `O=C(c1ccc(CS(=O)Cc2ccccc2Cl)o1)N1CCN(c2ccccc2)CC1` (stereo unspecified), the inhibition is -5.18%.

Consider `CCCCN1CC(N2CCN(Cc3cccc(C)c3)CC2)CS1(=O)=O` (stereo unspecified), for which the inhibition is 4.01%.

For `O=c1c2ccccc2nc2n1C(CSCc1cccc(C(F)(F)F)c1)CS2` (stereo unspecified), the inhibition was 92.5% (active).

Take `COc1ccc(S(=O)(=O)N2CCCCCC2)cc1NC(=O)Cc1ccc(OC)c(OC)c1`: the inhibition was 6.94%. Next, `Cc1ccc(C(=O)CN2C(=O)NC3(CCOc4ccccc43)C2=O)s1` (stereo unspecified): -11.6%.

On to `O=C(NNc1ccccc1Cl)C(O)(c1cccc(C(F)(F)F)c1)c1cccc(C(F)(F)F)c1`, for which the inhibition is 20.3%. For `CCOC(=O)c1cnc2nc(SCc3ccccc3Cl)[nH]n2c1=O`, the inhibition is -11.4%.

With `COCCN(CCOC)c1nc(N)c2c(N)nc3c(c2c1C#N)CC(=O)N3Cc1ccc(Cl)cc1`, the inhibition is -5.44%. Next, `CCN(CC)c1ccc(/C=N/Nc2nc(C)cc(C)n2)c(O)c1`: 89.4% (active). Consider `Cn1nccc1C(=O)NC1CCCc2c1cnn2-c1ccc(F)cc1F` (stereo unspecified), for which the inhibition was 77.1%. On to `O=c1c2ccccc2ncn1/N=C/c1ccccc1`, for which the inhibition is -28%. Next, `NC(c1ccccc1)c1csc(NC(=O)Nc2cccc(C(F)(F)F)c2)n1` (stereo unspecified): 23%. As for `O=C1C(Cl)=C(Oc2ccccc2)C(=O)c2ccccc21`, the inhibition is 96.1% (active). Next, `CCOc1ccc(NC(=S)N2CCCCCC2)cc1`: -24.3%; `CCN(CC)CCN(C(=O)c1ccc2c(c1)CCCC2)c1nc2c(OC)cccc2s1`: 18.3%. As for `COc1ccc(C(=O)NCc2ccc(Cl)cc2)cc1S(=O)(=O)N1CCCC1`, the inhibition is -1.61%. Next, `COc1ccc(CCNc2cc(N3CCN(C(=O)c4ccccc4OC)CC3)ccc2[N+](=O)[O-])cc1OC`: 88.7% (active); `Cn1cc(CN2CCCC(CO)C2)c(-c2ccc(Oc3ccccc3)cc2)n1` (stereo unspecified): 6.06%; `CCn1c(/C=C/c2ccc([N+](=O)[O-])o2)nc2ccccc2c1=O`: 97.2% (active). Next, `Cc1sc2ncnc(SCC(=O)NC3CCS(=O)(=O)C3)c2c1C` (stereo unspecified): -6.98%; `O=C(Nc1ccc(Cl)c(C(F)(F)F)c1)C1Cc2c(-c3ccccc3Oc3ccccc3)ccnc2O1` (stereo unspecified): 17.7%; `COc1ccc(OC)c(NC(=O)c2cc(-c3cc(F)ccc3OCC3CCCO3)n[nH]2)c1` (stereo unspecified): 86.3% (active). With `O=C(NCCCN1CCCCC1)C1CCCN(c2ncnc3c2nc2n3CCCCC2)C1` (stereo unspecified), the inhibition is 2.4%. As to `Cn1cccc1Cc1nnc(SCC(=O)NCCc2ccccc2)n1-c1ccc(F)cc1`, the inhibition was 87.9% (active). Next, `COc1ccc(-c2ccc(C(=O)NCCN3CCOCC3)c3occc23)c(C)c1`: 12.3%; `O=C(N/N=C\c1ccc(Br)cc1)c1ccc(Cn2cccn2)o1`: -11.5%. Next, `Cc1cc(-c2n[nH]c(=S)n2/N=C/C(Br)=C/c2ccccc2)n[nH]1`: 90.7% (active); `CC(=O)Nc1c2c(nn1-c1cccc(C)c1)CSC2`: -0.825%; `O=C(NC1=NCCS1)c1ccc(Cl)s1`: -84.7%.

Turning to `CCCCc1ccc(NC(=S)N2CCCC(CO)C2)cc1` (stereo unspecified), the inhibition is -84.4%. For the molecule `CCCCNc1nc2c(c(=O)n(C)c(=O)n2C)n1Cc1cccc(OC)c1`, the inhibition was 86.7% (active). In the case of `CCS(=O)(=O)Nc1ccc(C(=O)NCCSc2ccccc2)cc1`, the inhibition was -6.43%.

In the case of `CN(C)CCNC(=O)c1ccc(Cl)c2cc3ccccc3nc12`, the inhibition was 94.1% (active). `O=C(NCCc1ccccc1)c1cccc(NC(=O)c2ccccc2)c1`: the inhibition is -14.5%.

As to `COc1ccc(-c2ccc(Nc3ccc(S(=O)(=O)N4CCCC4)cc3)nn2)cc1OC`, the inhibition was 91.7% (active).

For `Cc1noc(COc2ccccc2OCc2onc(C)c2Cl)c1Cl`, the inhibition was 9.9%. As to `O=c1[nH]c2cccnc2n(CCNc2ncc(C(F)(F)F)cc2Cl)c1=O`, the inhibition was 2.77%. Next, `COc1cc(SC)ccc1C(=O)NNC(=O)C1COc2ccccc2O1` (stereo unspecified): 4.8%; `Cc1ccc(COc2ccc(C(=O)NN)cc2)cc1`: -0.097%; `C=C1C(=O)[C@]23C[C@H]1CCC2[C@@]1(C)C(C[C@@H]3O)[C@](C)(C(=O)O)CC[C@@H]1O` (stereo partly specified): 29.4%. Next, `O=C(O)CSc1nccn1-c1cccc(Cl)c1`: -5.11%; `O=C(CN1C(=O)NC2(CCOc3ccccc32)C1=O)NCc1ccc(F)cc1` (stereo unspecified): -2.61%; `CC[C@H]1CN2CCc3cc(OC)c(OC)cc3[C@@H]2C[C@@H]1C[C@H]1NCCc2cc(OC)c(OC)cc21`: 94.7% (active). For the molecule `CN(Cc1ccc(C(F)(F)F)cc1)C(=O)[C@H]1O[C@@H](n2cnc3c(N)ncnc32)[C@H](O)[C@@H]1O`, the inhibition was 6.4%. Turning to `O=C(CSc1cccc2cccnc12)N/N=C/c1cccnc1`, the inhibition is 20.8%.

Regarding `CC1COC2C(O1)N(S(C)(=O)=O)CCN2S(C)(=O)=O` (stereo unspecified), the inhibition is 1.27%. Next, `O=C(NC(=S)Nc1ccc(Br)cc1F)C1CCCCC1`: -15.2%; `Cc1c(NC(=O)CSc2cccc3cccnc23)c(=O)n(-c2ccccc2)n1C`: 19.9%. Regarding `COc1ccc(C(O)c2nc(-c3ccc4c(c3)OCO4)cs2)cc1` (stereo unspecified), the inhibition is -17.7%.

For the molecule `Cc1ccc(S(=O)(=O)Nc2ccc3ncccc3c2)cc1`, the inhibition is 86.6% (active).
